# Assay outcomes deposited in PubChem BioAssay by ICCB-Longwood Screening Facility, Harvard Medical School.
# Anaer choline gr: growth inhibitors of anaerobic choline-fed gram-negatives, minimal medium, absorbance; Gram-negative bacterium anaerobic choline minimal medium; stronger effect = lower value; actives 0.2% (n = 55,000); calls only; call rule not given here
# An asterisk follows results filed as active; i = inactive; + = active, no number. Shown is part of a subset that was picked to be rich in hits.
SMILES,Anaer choline gr
CCOC(=O)c1cnc(SCC(=O)Nc2cc(Cl)ccc2C)nc1N,i
CC[N+](CC)(CC)CCOc1cccc(OCC[N+](CC)(CC)CC)c1OCC[N+](CC)(CC)CC,i
CC(C)(C)c1csc(-c2csc(S(=O)(=O)Nc3ccc(Cl)cc3F)c2)n1,+
Cc1ccc(C)c(NC(=O)N2CCSc3nc(C)cc(C)c32)c1,i
NC[C@@H]1O[C@H](c2ccccc2)Cc2c1ccc(O)c2O,i
Cc1ccc(-n2nc(N3CCCN(C(=O)Nc4ccc(C)cc4Cl)CC3)ccc2=O)cc1,i
CCOc1cc(C2NCCc3c2[nH]c2ccc(Cl)cc32)ccc1O (configuration not stated),+
CC(C)CCNC(=O)CSc1nc(-c2ccccc2)no1,i
O=c1[nH]cnc2c1ncn2C1O[C@H](CO)[C@@H](O)[C@H]1O (some centres not stated),i
